Measurements as given in PubChem BioAssay (NCATS).
Inconclusive results are not listed. Activity calls are given as the source filed them. Calls come from the whole dose curve; as a rule, active = well fitted cell-killing curve with a large enough effect; inconclusive = small, poorly fitted or top-dose-only effect, or effect the other way; inactive = no such curve, though single readings can be large or run the other way.
Potency is the fitted concentration of half-maximal effect.

Assay: Quantitative High-Throughput drug screen in 47 multiple myeloma cell lines against the NCATS MIPE library collection: XG1_PLB cell viability assay (AID 1919866); note: nearly all actives have a fitted effect of over 35% in size
Conditions: CellTiter-Glo ATP, 48 h; series mostly up to 45.8 µM
Description: PI: Beverly A. Mock Ph.D.
Laboratory of Cancer Biology and Genetics,
Center for Cancer Research, National Cancer Institute,
National Institute of Health, Bethesda, Maryland
Drug resistance and disease progression are common in multiple myeloma (MM) patients, underscoring the need for new therapeutic combinations. […] We hypothesized that effective combinations would reduce MYC expression and enhance p16 activity. […] These preclinical data identify potentially useful drug combinations for evaluation in drug-resistant MM and reveal potential mechanisms of combined drug sensitivity.
Described herein is the primary MIPE qHTS used to cherrypick compounds. Validated compounds were then further tested for potential synergistic activiy.
[1] Peat TJ, Gaikwad SM, Dubois W, Gyabaah-Kessie N, Zhang S, Gorjifard S, Phyo Z, Andres M, Hughitt VK, Simpson RM, Miller MA, Girvin AT, Taylor A, Williams D, D'Antonio N, Zhang Y, Rajagopalan A, Flietner E, Wilson K, Zhang X, Shinn P, Klumpp-Thomas C, McKnight C, Itkin Z, Chen L, Kazandijian D, Zhang J, Michalowski AM, Simmons JK, Keats J, Thomas CJ, Mock BA. Drug combinations identified by high-throughput screening promote cell cycle transition and upregulate Smad pathways in myeloma. Cancer Lett. 2023 Aug 1;568:216284. doi: 10.1016/j.canlet.2023.216284. Epub 2023 Jun 24. PMID: 37356470; PMCID: PMC10408729.
SEQUENCE No. (e.g., 1, 2, 3, etc.); […] (e.g., Cells, Incubation, Reagent, etc.); VALUE and DESCRIPTION.
1; Cells; 5 uL; white, solid bottom 1536-well Greiner assay plate.
2; Compounds; 23 nL; Kalypsis pin tool (Wako USA) equipped with a 1536-well pin head to transfer to the assay plates.
3; Incubation; 48 hours; 37C incubation.
4; Reagent;5uL; CellTiter Glo (Promega).
5; Detector; 425V; Luminescence; Viewlux PerkinElmer.
NOTES (numbers refer to Sequence numbers above)
1. The cell-based screening methods employed in this study were like those previously published. Briefly, the corresponding myeloma cell lines were screened in 1,536-well plates with 500 cells, 5-uL per well for inhibition of cell viability (assessed by measuring ATP levels with CellTiterGlo).
2. NCATS MIPE 4.0 library of approved and investigational drugs were added using the Kalypsis pin tool. Wells treated with DMSO only for 100% viability and media only for 0% viability were used as controls.
3. The assay plates were covered and incubated for 48 hours in a 37C, 5% CO2 incubator with controlled humidity.
4. After 48 hours, CellTilter-GloTM luminescent substrate mix (Promega) reagent was added to the assay plate and plates we incubated for 5 min at room temperature.
5. Signal was measured as median relative luminescence units on a ViewLux (PerkinElmer) multiplate reader.
[1] Heske CM, Davis MI, Baumgart JT, Wilson K, Gormally MV, Chen L, Zhang X, Ceribelli M, Duveau DY, Guha R, Ferrer M, Arnaldez FI, Ji J, Tran HL, Zhang Y, Mendoza A, Helman LJ, Thomas CJ. Matrix Screen Identifies Synergistic Combination of PARP Inhibitors and Nicotinamide Phosphoribosyltransferase (NAMPT) Inhibitors in Ewing Sarcoma. Clin Cancer Res. 2017 Dec 1;23(23):7301-7311. doi: 10.1158/1078-0432.CCR-17-1121. Epub 2017 Sep 12. PMID: 28899971; PMCID: PMC6636827.
For CC(C)(F)C[C@H](N[C@@H](c1ccc(-c2ccc(S(C)(=O)=O)cc2)cc1)C(F)(F)F)C(=O)NC1(C#N)CC1, the Potency was “inactive”. With COC(=O)Nc1ccc(-c2nc(N3CCOCC3)c3cnn(C4CCN(C(=O)OC)CC4)c3n2)cc1 the Potency was 0.296 µM (active). In the case of O=C(NC[C@H](O)CO)c1ccncc1Nc1ccc(I)cc1F, the Potency is reported as 14.8 µM (active). With CNC(=O)c1cc(Oc2ccc(NC(=O)Nc3ccc(Cl)c(C(F)(F)F)c3)c(F)c2)ccn1 the Potency was 2.64 µM (active). With CC(C)c1c(C(=O)Nc2ccccc2)c(-c2ccccc2)c(-c2ccc(F)cc2)n1CC[C@H](O)C[C@@H](O)CC(=O)O the Potency was 13.2 µM (active). In the case of CO[C@H]1O[C@@H]2O[C@@]3(C)CC[C@@H]4[C@@H](C)CC[C@@H]([C@H]1C)[C@@]24OO3, the Potency is reported as 2.96 µM (active). For C[C@@H](N)c1ccc(C(=O)Nc2ccnc3[nH]ccc23)cc1, the Potency was 20.9 µM (active). With CN1CCC[C@H]1CCO[C@](C)(c1ccccc1)c1ccc(Cl)cc1 the Potency was 18.7 µM (active). With CC[C@H](C)n1cc(C)c2c(C(=O)NCc3c(C)cc(C)[nH]c3=O)cc(-c3ccc(N4CCNCC4)nc3)cc21 the Potency was 9.35 µM (active). With Cc1cn([C@@H]2C[C@@H](O)[C@H](CO)O2)c(=O)[nH]c1=O the Potency was “inactive”. With CCC(=O)NCC[C@@H]1CCc2ccc3c(c21)CCO3 the Potency was “inactive”. In the case of NS(=O)(=O)c1cc(Cl)c(Cl)c(S(N)(=O)=O)c1, the Potency is reported as “inactive”. For NC[C@H]1O[C@H](O[C@@H]2[C@@H](O)[C@@H](O[C@H]3O[C@H](CO)[C@@H](O)[C@H](N)[C@@H]3O)[C@H](N)C[C@@H]2N)[C@H](O)[C@@H](O)[C@H]1O, the Potency was “inactive”. For NC(=O)c1nnn(Cc2cc(Cl)c(C(=O)c3ccc(Cl)cc3)c(Cl)c2)c1N, the Potency was 20.9 µM (active). In the case of C=C1[C@H](n2cnc3c(=O)[nH]c(N)nc32)C[C@H](O)[C@H]1CO, the Potency is reported as 1.18 µM (active). In the case of COc1ccc(-c2cc(=O)c3c(O)cc(O[C@@H]4O[C@H](CO[C@@H]5O[C@@H](C)[C@H](O)[C@@H](O)[C@@H]5O)[C@@H](O)[C@H](O)[C@@H]4O)cc3o2)cc1O, the Potency is reported as 8.33 µM (active). For CC(C)c1onc(-c2c(Cl)cccc2Cl)c1COc1ccc(C=Cc2cccc(C(=O)O)c2)c(Cl)c1, the Potency was “inactive”. For Cc1nc2c([nH]1)CCN(C(=O)c1ccc(NC(=O)c3ccccc3-c3ccccc3)cc1)c1ccccc1-2, the Potency was “inactive”. With NC(=O)c1ncn([C@@H]2O[C@H](CO)[C@@H](O)[C@@H]2O)n1 the Potency was “inactive”. With CCNC(=O)[C@H]1O[C@@H](n2cnc3c(N)nc(NCCc4ccc(CCC(=O)O)cc4)nc32)[C@H](O)[C@H]1O the Potency was “inactive”. In the case of COc1ccc(CCC(=O)Nc2nc3ccc(Cl)cc3s2)cc1OC, the Potency is reported as 16.6 µM (active). In the case of CN(C)c1nc(Cc2ccc(NC(=O)c3ccc(C(F)(F)F)cc3)cc2)nc(N(C)C)c1CC(=O)O, the Potency is reported as “inactive”. With CCOC(=O)[C@H](CCc1ccccc1)N[C@@H](C)C(=O)N1CCCC1C(=O)O (stereo not given in full) the Potency was 23.5 µM (active). In the case of O=C(c1ccc(F)c(F)c1Nc1ccc(I)cc1F)N1CC(O)([C@H]2CCCCN2)C1, the Potency is reported as 16.6 µM (active). For O=C1C(c2c(O)[nH]c3ccccc23)=Nc2ccccc21, the Potency was 0.418 µM (active). In the case of COc1ccc(C=CC(=O)Nc2ccccc2C(=O)O)cc1OC, the Potency is reported as 6.62 µM (active). In the case of C[C@@H]1CCO[C@H]2Cn3cc(C(=O)NCc4ccc(F)cc4F)c(=O)c(O)c3C(=O)N12, the Potency is reported as 26.4 µM (active). In the case of COC(=O)[C@H](c1ccccc1Cl)N1CCc2sccc2C1, the Potency is reported as “inactive”. For Oc1cc(O)cc(C=Cc2ccc(O)c(O)c2)c1, the Potency was 8.33 µM (active). In the case of NC(N)=Nc1nc(CSCCC(N)=NS(N)(=O)=O)cs1, the Potency is reported as 14.8 µM (active). For Cc1cnc(CNC(=O)c2c(=O)c3ccc(N4CCCN(C)CC4)nc3n3c2sc2ccccc23)cn1, the Potency was “inactive”. With OC[C@H]1O[C@@H](O[C@H]2[C@@H](O)[C@@](O)(CO)O[C@@H]2CO)[C@H](O)[C@@H](O)[C@@H]1O the Potency was 3.72 µM (active). In the case of COc1cc2c(cc1OC)CC(=O)N(CCCN(C)C[C@H]1Cc3cc(OC)c(OC)cc31)CC2, the Potency is reported as “inactive”. In the case of O=C(Nc1cccc(Cl)c1)Nc1ncc(CCNc2ncnc3ccsc23)s1, the Potency is reported as 1.32 µM (active). For CC(=O)OCC(=O)[C@@]1(O)CC[C@H]2[C@@H]3CCC4=CC(=O)C=C[C@]4(C)[C@@H]3[C@@H](O)C[C@@]21C, the Potency was “inactive”. In the case of CCC(=C(c1ccc(O)cc1)c1ccc(OCCNC)cc1)c1ccccc1, the Potency is reported as 11.8 µM (active). For O=C(O)C1=CO[C@@H](O[C@@H]2O[C@H](CO)[C@H](O)[C@H](O)[C@H]2O)[C@@H]2C(CO)=CC[C@H]12, the Potency was “inactive”. In the case of CCNC(=O)CCCC=CC[C@@H]1[C@H](C=CC(O)CCc2ccccc2)[C@@H](O)C[C@@H]1O (stereo not given in full), the Potency is reported as “inactive”. With O=C1Nc2ccc(I)cc2C1=Cc1cc(Br)c(O)c(Br)c1 the Potency was 20.9 µM (active). For CC(=O)Nc1cccc(-n2c(=O)n(C3CC3)c(=O)c3c(Nc4ccc(I)cc4F)n(C)c(=O)c(C)c32)c1, the Potency was 0.0418 µM (active).
